Reference: ChEMBL document CHEMBL1157539, “Thousands of chemical starting points for antimalarial lead identification” (Nature, 2010)

How the values were obtained:
Format in all cases: functional
Plasmodium falciparum [1] = experiment: GSK_TCMDC: Inhibition of Plasmodium falciparum 3D7 in whole red blood cells, using parasite LDH activity as an index of growth. Test compounds present at 2uM
Plasmodium falciparum [2] = experiment: GSK_TCMDC: Inhibition of Plasmodium falciparum Dd2 in whole red blood cells, using parasite LDH activity as an index of growth. Test compounds present at 2uM
HepG2 = experiment: GSK_TCMDC: Percent inhibition of human HepG2 cell line. Test compounds present at 10uM.

Compound	Inhibition (Plasmodium falciparum [1]) [%]	Inhibition (Plasmodium falciparum [2]) [%]	Inhibition (HepG2) [%]
Cc1ccc(NC(=O)c2c(C)noc2-c2snnc2C)cc1	92	71	1
Fc1cccc(Nc2nc(NCCc3ccc(Cl)cc3)nc(Nc3cccc(F)c3)n2)c1	93	30	0
COc1ccc(C(c2ccc(N(C)C)cc2)c2ccc(N(C)C)cc2)cc1	100	99	72
COc1cc(Cl)c(C)cc1-n1cc(C(=O)c2cc(Br)ccc2O)cc(C#N)c1=O	95	35	3
CCCCCCCc1c(C)nc2c(OC)cccc2c1O	89	85	0
CC[C@@H]([C@@H](CC(C)C)C(=O)N[C@@H](CCCCNC(=O)OCc1ccccc1)C(=O)Nc1ccccn1)N(O)C=O	98	99	0
FC(F)(F)c1ccc2[nH]ccc(=NN=Cc3cccc(Cl)c3)c2c1	97	2	0
COc1ccc(NC(=O)c2ccc(-c3nc(-c4ccccc4)cs3)cc2)cc1N1CCN(C)CC1.O=C(O)C(=O)O	93	13	17
CC(=NO)C1=C(O)C(c2ccccc2)N(c2ccccc2)C1=O (configuration not stated)	99	23	12
Br.CC1(C)N=C(N)N=C(N)N1OCCc1ccc2ccccc2c1	96	95	65
Cc1ccc(C(=O)Nc2cc(C(F)(F)F)cc(C(F)(F)F)c2)cc1[N+](=O)[O-]	100	61	17
CC(=O)NC(c1cccs1)c1cc(Cl)c2cccnc2c1O (configuration not stated)	94	93	65
COc1ccc(Cl)cc1N1CCN(CCCNC(=O)c2ccc(-c3nc4cc(Cl)c(F)cc4[nH]3)c(F)c2)CC1	100	91	21
COc1ccc(CN2CCCC(N3CC4(OC3=O)c3ccccc3-c3ccccc34)C2)c(O)c1 (configuration not stated)	92	34	14
CN1CCC(NCc2ccc(-c3ccc(S(=O)(=O)NCc4ccccc4)c(F)c3)cc2)CC1.O=C(O)C(F)(F)F	99	89	53
COc1ccc(C2(CNCC(O)c3cccc([N+](=O)[O-])c3)CCCC2)cc1OC (configuration not stated)	93	85	10
COc1ccc2nccc([C@@H](O)CN3CCC(NCc4cc5oc(=O)[nH]c5cc4F)CC3)c2c1.O=C(O)C(=O)O	99	4	0
COc1ccc(CNCc2cccc(-c3ccc(-c4nc5cc(C(F)(F)F)ccc5[nH]4)cc3)c2)cc1.O=C(O)C(F)(F)F	100	95	23
Cc1[nH]c(C)c(-c2ccc(-c3ccc(F)cc3)nc2)c(=O)c1Br	97	96	15
Nc1ncc(-c2cn[nH]c2)cc1-c1nc2ccc(F)cc2[nH]1	100	53	38

Compound	Inhibition (Plasmodium falciparum [1]) [%]	Inhibition (Plasmodium falciparum [2]) [%]	Inhibition (HepG2) [%]
CC(C)NCc1cccc(-c2ccc(NC(=O)c3cccc(C#N)c3)cc2)c1.O=C(O)C(F)(F)F	100	95	22
CN(C)S(=O)(=O)c1cc(-c2ccc3nccc(-c4cccc(S(N)(=O)=O)c4)c3c2)cnc1N	100	98	35
COC(=O)c1cccc(NC(=O)NC2CCN(c3ccnc(Nc4ccc(F)cc4)n3)C2)c1 (configuration not stated)	100	83	5
CCN(CCCN1CCCCC1)c1cc(C)nc(Nc2cc(Cl)cc(Cl)c2)n1.O=C(O)C(F)(F)F	100	99	34
Cl.NC1(C(=O)O)Cc2ccc(Cl)cc2C1 (configuration not stated)	93	1	0
COc1ccc(CNCc2ccc(F)cc2)cc1-c1cccc(S(=O)(=O)NCCN2CCCC2)c1.O=C(O)C(F)(F)F	100	54	43
Cl.N#Cc1ccc2c(c1)CCN(CCC1CCC(NC(=O)c3ccc(-c4ccccn4)s3)CC1)CC2 (configuration not stated)	92	9	16
COc1ccc(CNC(=O)NC2CCN(c3ccnc(Nc4ccc(OC)cc4)n3)C2)cc1 (configuration not stated)	87	80	27
CCn1c(SCc2ccccc2)nc2c1c(=O)[nH]c(=O)n2C	96	30	1
O=C(Nc1ccc(C(F)(F)F)cc1)c1ccc(S(=O)(=O)NC2CCN(CC3CCCCC3)C2)cc1.O=C(O)C(F)(F)F (configuration not stated)	99	16	33
CCCCNC(=O)[C@@H](NC(=O)c1ccc(O)c(-c2ccc(Cl)c(Cl)c2)c1)C(C)C	97	98	0
Cc1cccc(-c2ccc3c(c2)CC(NCc2cccc(-n4ccnc4)c2)C3)c1 (configuration not stated)	100	49	11
Fc1ccc(C(OCC2CCCN(Cc3cccc4cccnc34)C2)c2ccc(F)cc2)cc1 (configuration not stated)	98	97	21
CCN(CC)CCNC(=O)c1ccc(Nc2ncc([N+](=O)[O-])c(Nc3ccccc3OC)n2)cc1.Cl	97	58	59
CN(C)/C(=N/C(=N)NCc1ccc(Cl)c(Cl)c1)NCCCCCCN/C(=N\C(=N)NCc1ccc(Cl)c(Cl)c1)N(C)C	93	99	20
CN(C)CCOc1ccc(-c2cc(-c3ccc(Cl)c(O)c3)c(-c3ccnc(N)n3)o2)cc1	100	95	43
COc1cccc2cc(C(=O)N[C@@H](CC(C)C)C(=O)N[C@H](/C=N/N(C)C(=O)OC(C)(C)C)CC(=O)OC(C)(C)C)oc12	87	67	5
COCCOc1cccc(CN2CCC(c3cc4nc(C)cc(C(F)(F)F)n4n3)C2)c1.O=C(O)CC(O)(CC(=O)O)C(=O)O (configuration not stated)	85	74	25
CC(C)(C)c1ccc(NC(=O)c2ccc(CN3CCCN(Cc4cccc(C#N)c4)CC3)cc2)cc1.O=C(O)C(F)(F)F	99	12	54
Cc1cc(N2CCN(CC3CCN(C)CC3)CC2)nc(Nc2ccc(Cl)cc2)n1	99	89	20

Compound	Inhibition (Plasmodium falciparum [1]) [%]	Inhibition (Plasmodium falciparum [2]) [%]	Inhibition (HepG2) [%]
COc1ccc2sc(CNCCCNc3cc(=O)c4ccccc4[nH]3)c(Cl)c2c1.Cl	85	42	1
O=C(Nc1cccc(-c2cccc(-c3nc4ccccc4[nH]3)c2)c1)c1cccnc1	95	14	12
CC(Sc1nc2sccc2c(=O)n1C)C(=O)Nc1ccc2c(c1)OCO2 (configuration not stated)	100	100	5
O=[N+]([O-])c1cccc(Nc2cncc(-c3ccc(CO)cc3)c2)c1	85	96	16
O=C(Cc1ccccc1)NC1(c2ccccc2)CCN(CCc2c[nH]c3ccc(F)cc23)CC1	87	62	29
COCCOc1cc(C)c(C2CCN(CCCCNC(=O)c3ccc(NC(=O)c4ccc(Cl)cc4)cc3)CC2)cc1C	88	30	15
CCCc1ccc(NC(=O)c2cccc(CN3CCCN(Cc4cccc(C#N)c4)CC3)c2)cc1.O=C(O)C(F)(F)F	85	0	20
OC(CNc1ccnc(Nc2ccccc2)n1)c1ccc(C(F)(F)F)cc1 (configuration not stated)	100	39	3
Cl.c1ccc(-c2nc3ccccc3[nH]2)c(Nc2ccnc3cc(-c4nccs4)ccc23)c1	100	98	0
CC(C)c1ccc(Nc2nc(NCCc3c[nH]cn3)nc(NCc3ccccc3)n2)cc1	98	2	1
O=C(NCCc1ccccc1)N(Cc1ccccc1-c1ccc(CNCCc2ccccc2)cc1)C1CCN(Cc2ccccc2)CC1.O=C(O)C(F)(F)F	97	91	99
CCCc1c(Cl)cc(CNCCCNc2nc3ccncc3[nH]2)cc1Cl	98	0	23
c1cc2[nH]c(CCc3nc4cc(C5=NC6CCCCC6N5)ccc4[nH]3)nc2cc1C1=NC2CCCCC2N1 (configuration not stated)	93	96	3
CC(C)[C@H](NC(=O)NC1CCC(CCN2C3CCC2CC(OC(=O)C(CO)c2ccccc2)C3)CC1)C(O)(c1ccccc1)c1ccccc1 (some centres not stated)	90	4	17
O=C(/C=C/c1ccc(Cl)c(Cl)c1)NCCCCCN1CCC(CCNC(=O)/C=C/c2cc(C(F)(F)F)ccc2F)CC1	98	46	25
CCNc1cc(C)nc(Nc2ccc(NC(=O)c3ccccc3Cl)cc2)n1	100	52	48
CC(C)NCc1cccc(-c2cccc(-c3nc4ccccc4[nH]3)c2)c1.O=C(O)C(F)(F)F	100	22	11
CCn1cc(-c2nc(-c3cc(OC)cc(OC)c3)no2)c(=O)c2ccccc21	89	77	0
CCn1ncc2c(N3CCCC3=O)cc(C(=O)N[C@@H](Cc3ccccc3)[C@H](O)CNC(C)(C)c3cccc(OC)c3)cc21	98	97	6
